Shown are actives, neighbours in structure and some others; about 8.9% of the full set was active somewhere.
12-hLO inh: qHTS Assay for Inhibitors of 12-hLO (12-human lipoxygenase) | Polyunsaturated fatty acid lipoxygenase ALOX12 (Homo sapiens), P18054 | purified 12-hLO, xylenol orange hydroperoxide absorbance | Potency, µM (top dose mostly 57.1 µM), inactives show top-dose activity change, negative = inhibition, actives largely listed as inhibitors | actives 0.12% (n = 150,000) | AID 1452, 2008; also: potency is read from the fitted curve at half-maximal effect; nearly all actives have a fitted effect of over 55% in size
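Purified human 12hLO (150 nM final) was preincubated with compounds for 15 min at room temperature in 25 mM Hepes pH 7.0, 0.01% Triton X-100, then reacted with 40 uM arachidonic acid for 30 min. Hydroperoxide was detected with ferrous iron/xylenol orange.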
ALDH1A1 block: qHTS Assay for Inhibitors of Aldehyde Dehydrogenase 1 (ALDH1A1) | Aldehyde dehydrogenase 1A1 (Homo sapiens), P00352 | Purified ALDH1A1, NADH fluorescence, propionaldehyde substrate | Potency, µM (highest dose often 75.3 µM), for inactives: top-dose activity, negative = inhibition, most hits filed as inhibitors | actives 7.3% (n = 220,000); active = well fitted inhibition curve with a large enough effect, not every such curve was filed as active; inconclusive = small, poorly fitted or top-dose-only effect, or another doubt; inactive = no such curve, though single readings can be large or run the other way;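 also: potency is read from the fitted curve at half-maximal effect; plate controls were no enzyme wells and a reference inhibitor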
IMPase Li cell: qHTS Assay for Identifying the Cell-Membrane Permeable IMPase Inhibitors: Potentiation with Lithium | AID 1457, 2008 | CHO-M1 cells, IP1 TR-FRET (IP-One), carbachol + lithium | actives 0.35% (n = 210,000) | Potency, µM (doses to about 59.4 µM), for the others: at the highest dose activity, negative = IMPase inhibition, hits mostly inhibitors;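 also: IP1 builds up when IMPase is blocked and the TR-FRET signal falls; potency is read from the fitted curve at half-maximal effect; plate controls were basal vehicle for no effect and high inhibitor control for full effect; nearly all actives have a fitted effect of over 50% in size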
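Lithium-sensitised IP1 accumulation assay; M1-expressing CHO cells treated 30 min at 37C with compound. Competitive antibody detection by time-resolved FRET followed a 10 min room-temperature lysis step.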
NPSR antagonist: qHTS Assay for Antagonists of the Neuropeptide S Receptor: cAMP Signal Transduction; actives 1% (n = 220,000); Potency, µM (titrated, usually from 38.3 µM), for the others: top-dose activity change, negative = inhibition, usual class: inhibitors; Q6W5P4; CHO-NPSR cells, cAMP TR-FRET, antagonist mode; AID 1461, 2008; also: potency is read from the fitted curve at half-maximal effect; nearly all actives have a fitted effect of over 50% in size
Target sequence (Q6W5P4 whole entry, looked up): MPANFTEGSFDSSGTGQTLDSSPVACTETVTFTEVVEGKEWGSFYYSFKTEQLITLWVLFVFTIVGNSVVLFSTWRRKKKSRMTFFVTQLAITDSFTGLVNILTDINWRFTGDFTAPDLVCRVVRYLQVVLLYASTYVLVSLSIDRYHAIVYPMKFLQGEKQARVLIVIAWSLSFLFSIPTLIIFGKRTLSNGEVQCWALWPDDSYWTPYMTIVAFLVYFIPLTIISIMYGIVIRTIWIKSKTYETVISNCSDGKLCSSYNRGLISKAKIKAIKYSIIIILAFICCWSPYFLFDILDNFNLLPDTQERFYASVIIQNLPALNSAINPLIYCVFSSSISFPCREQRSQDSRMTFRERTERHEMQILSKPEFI
IMPase cell inh: qHTS Assay for Identifying the Cell-Membrane Permeable IMPase Inhibitors | 120,000 tested, under 10 active | Inositol monophosphatase 1 (Rattus norvegicus), P97697 | CHO-M1 cells, IP1 accumulation, HTRF TR-FRET ratio | inhibition (IP1 accumulation), % at 46.1 µM; active = well fitted curve in the direction sought with a large enough effect in the signal ratio, not every such curve was filed as active; inconclusive = small, poorly fitted or top-dose-only effect, or a change in a side signal; inactive = no such curve, though single readings can be large or run the other way; the % refers to the signal ratio;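 also: cells stimulated with carbachol in lithium chloride buffer; plate controls were DMSO basal wells for no effect and reference inhibitor wells for full effect; higher means more IMPase inhibition seen as more IP1 and lower FRET ratio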
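CHO-M1 cells (CHO stably expressing M1 receptor), compound up to 46 uM final, stimulated with carbachol (50 uM as added) in buffer with 50mM LiCl, pH 7.4, 30 min at 37C. Cytosolic IP1 read by TR-FRET; AC50 from Hill fits.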
HPGD inh: qHTS Assay for Inhibitors of HPGD (15-Hydroxyprostaglandin Dehydrogenase). 15-hydroxyprostaglandin dehydrogenase [NAD(+)] (Homo sapiens), P15428. purified HPGD, NADH fluorescence kinetic, PGE2 substrate. Potency, µM, inactives show at the top dose activity change, negative = inhibition, most hits filed as inhibitors. actives 4.3% (n = 150,000); active = well fitted inhibition curve with a large enough effect, not every such curve was filed as active; inconclusive = small, poorly fitted or top-dose-only effect, or another doubt; inactive = no such curve, though single readings can be large or run the other way; also: potency is read from the fitted curve at half-maximal effect
Target sequence (P15428 whole entry, looked up): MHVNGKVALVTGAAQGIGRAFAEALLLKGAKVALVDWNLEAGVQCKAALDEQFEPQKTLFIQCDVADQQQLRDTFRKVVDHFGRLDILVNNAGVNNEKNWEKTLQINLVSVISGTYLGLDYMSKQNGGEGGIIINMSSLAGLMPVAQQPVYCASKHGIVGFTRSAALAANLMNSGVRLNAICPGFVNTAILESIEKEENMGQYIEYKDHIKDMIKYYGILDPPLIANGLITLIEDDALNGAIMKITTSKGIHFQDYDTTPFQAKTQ
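20 nM HPGD preincubated 15 min at room temperature with compound in 50 mM Tris-HCl pH 8, 0.01% Tween 20. Started with 1 mM NAD+ and 30 uM prostaglandin E2; NADH fluorescence (360/450 nm) read 5 times over 30-s intervals, last minus first.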
Starred values were filed as active, the others as inactive; ? = inconclusive; nt = no result given; [ ] = remark or other dose. Unless noted, calls follow the shape of the dose curve; as a rule, active = well fitted curve in the direction sought with a large enough effect; inconclusive = small, poorly fitted or top-dose-only effect, or another doubt; inactive = no such curve, though single readings can be large; an effect the other way counts as inactive or inconclusive. Unless noted, % is scaled to controls: 0 for no effect and ±100 for the full control effect.

SMILES	12-hLO inh	ALDH1A1 block	IMPase Li cell	NPSR antagonist	IMPase cell inh	HPGD inh
NC(CO)C(=O)NNCc1ccc(O)c(O)c1O (stereo unspecified)	-0.1%	3.44µM*	12.8%	?	nt	-8.9%
Cc1nn(-c2ccccc2)c(Cl)c1/C=N/NC(=O)C1COc2ccccc2O1 (stereo unspecified)	2.0%	2.82µM*	8.6%	-5.5%	nt	-14.8%
C=CCNC(=O)c1cc2c(=O)n3cc(C)ccc3nc2nc1NCC1CCCO1 (stereo unspecified)	1.0%	?	-5.3%	10.7%[46.1 µM]	-3.4	?
O=C1NNC(=O)C2C3C=CC(C4CC34)C12 (stereo unspecified)	-0.2%	25.1µM*	-8.5%[38.3 µM]	-3.1%[46.1 µM]	6.4	-4.3%
Cc1ccc(OCCNC(=O)/C=C/c2ccco2)cc1C	nt	11.2µM*	-1.2%	-18.4%	nt	nt
Cc1ccc(CN2CCN(/N=C/C=C/c3ccccc3[N+](=O)[O-])CC2)cc1	nt	6.31µM*	30.1%	-24.7%	nt	nt
CN(C)CCCN1C(=O)C(=O)/C(=C(/O)c2ccc(S(=O)(=O)N(C)C)cc2)C1c1ccncc1 (stereo unspecified)	0.4%	25.1µM*	nt	nt	nt	-8.5%
CC1=CC(c2ccccc2)n2nc(NS(=O)(=O)c3ccc(C)cc3)nc2N1 (stereo unspecified)	-6.7%	0.631µM*	nt	-9.4%[46.1 µM]	-15.8	?
COc1ncc2nc(-c3ccc(F)cc3)c(=O)n(CCc3ccccc3)c2n1	nt	18.7%	14.1µM*	nt	nt	nt
Cc1ccc(C(=O)Oc2ccc(C(=O)COC(=O)C3CC(=O)N(Cc4ccco4)C3)cc2)cc1 (stereo unspecified)	-4.3%	25.1µM*	-1.5%	1.3%[46.1 µM]	?	?
COc1ccc(C(=O)C(C)OC(=O)c2cccc(S(=O)(=O)Nc3cc(Cl)c(OC)cc3OC)c2)cc1 (stereo unspecified)	1.9%	6.9%	5.3%	10.0%	nt	-7.8%
Cc1ccc(N(CCC#N)C(=O)CSc2ccc3c(c2)OCCO3)cc1	1.9%	?	12.2%[38.3 µM]	-10.7%[46.1 µM]	10.7	-11.2%
COc1cccc(C2C(C#N)=C(N)Oc3c2oc(CO)cc3=O)c1 (stereo unspecified)	-6.3%	8.3%	1.7%	0.6%[46.1 µM]	-3.7	-15.6%
CN(C)c1ccc(/C=C2/C(=O)N(c3ccc([N+](=O)[O-])cc3)N=C2N2CCOCC2)cc1	-7.9%	1.26µM*	4.9%[38.3 µM]	-8.2%[46.1 µM]	-0.4	-10.0%
O=C(Nc1ccc(F)cc1)C(Cc1ccccc1)n1cccc1 (stereo unspecified)	nt	nt	nt	-23.1%	nt	nt
S=C(NCC1CCCO1)NC1CC1 (stereo unspecified)	nt	-0.5%	-2.3%	9.6%	nt	nt
COc1ccc(/C=C2\SC(=S)N(NC(=O)c3ccncc3)C2=O)cc1OC	nt	-6.9%	7.5%	-19.6%	nt	nt
CCN(CC)S(=O)(=O)c1ccc(S(=O)(=O)Nc2ccc(C(=O)N3CCCC3)cc2)cc1	-4.7%	0.631µM*	21.2%[38.3 µM]	-11.6%[46.1 µM]	4.9	-9.5%
O=C(Nc1ccccc1)N1CCN(Cc2ccc3c(c2)OCO3)CC1	1.1%	-3.6%	3.6%[38.3 µM]	-4.5%[46.1 µM]	-5.6	-9.9%
COc1ccc(/C(O)=C2\C(=O)C(=O)N(c3cc(C)on3)C2c2ccccc2OC)cc1C (stereo unspecified)	-0.9%	-28.1%	nt	1.8%[46.1 µM]	-19.4	nt
CC(=O)NC1C(=O)N=C(SCC(=O)Nc2cccc(Cl)c2)NC1=O (stereo unspecified)	nt	28.2µM*	5.5%	13.3%	nt	nt
Cc1cc(/C=N/N2CCN(C)CC2)c(C)n1-c1ccccc1F	nt	11.2µM*	7.7%	9.5%	nt	nt
Cc1cc(C)nc(/N=C2\NC(=O)CC(C(=O)O)N2c2ccc(Oc3ccccc3)cc2)n1 (stereo unspecified)	1.7%	-4.8%	-6.4%[38.3 µM]	-9.0%[46.1 µM]	0.1	12.6µM*
CN(C)c1cncc(C(=O)O)c1	nt	?	-1.3%	13.0%	nt	nt
O=c1c2c(nc3nc(Cc4ccccc4)[nH]n13)CCC2	2.8%	-9.2%	21.1%[38.3 µM]	9.2%[46.1 µM]	4.4	-18.2%
SMILES	12-hLO inh	ALDH1A1 block	IMPase Li cell	NPSR antagonist	IMPase cell inh	HPGD inh
CCOC(=O)c1nnn(-c2nonc2N)c1CSc1ccc(C)cc1	-19.6%	4.47µM*	16.8%[38.3 µM]	-32.4%[46.1 µM]	10.4	-23.1%
CCOC(=O)c1c(CC(C)C)csc1NC=O	-5.2%	?	14.9%[38.3 µM]	-2.7%[46.1 µM]	7.4	-19.3%
CCn1c(C)nc2cc(C(=O)NNC(=S)Nc3ccc(Cl)cc3)ccc21	nt	nt	nt	-8.2%	nt	nt
O=C(Nc1c2c(nc3ccccc13)CCCC2)c1ccccc1Cl	-4.5%	5.8%	5.5%	-1.1%	?	-9.4%
CN(c1ccc(C(=O)NC2CC2)cc1)S(=O)(=O)c1ccccc1	3.3%	13.8%	13.6%[38.3 µM]	8.2%[46.1 µM]	9.8	12.6µM*
COc1ccccc1OCCNC(=O)c1cccs1	0.3%	13.9%	8.9%[38.3 µM]	9.4%[46.1 µM]	0.2	15.8µM*
Cc1ccccc1NC(=O)CSc1[nH]c(=O)cc(C)c1C#N	-6.1%	-0.6%	-1.6%[38.3 µM]	-1.5%[46.1 µM]	-5.0	-17.4%
Cc1ccc(S(=O)(=O)N2CCCCC2)cc1NC(=O)c1ccc2c(c1)OCO2	-1.7%	?	4.1%	2.1%	5.6	-8.4%
O=C(CCC1CCCCC1)Nc1ccccc1O	-2.1%	?	19.4%[38.3 µM]	10.1%[46.1 µM]	-0.6	20µM*
Cc1cc(NC(=O)C2CCCC2)nc2c1c(=O)oc1ccccc12	0.3%	14.1µM*	51.5%[38.3 µM]	-13.8%[46.1 µM]	-1.7	-20.0%
Cc1cc(NC(=O)CN2CC3CC(C2)c2cccc(=O)n2C3)nc2c1c(=O)oc1ccccc12 (stereo unspecified)	-1.1%	28.2µM*	23.0%[38.3 µM]	-6.7%[46.1 µM]	-7.1	-0.3%
